Source: PubChem
APE1 inh-1: inhibitors of human APE1 endonuclease | AID 2517 | Potency, µM (titrated, usually from 65.8 µM), hits mostly inhibitors | 350,000 compounds, 0.35% hits | recombinant APE1, TAMRA/BHQ-2 abasic DNA cleavage fluorescence | P27695; note: nearly all actives have a fitted effect of over 55% in size
Target sequence (P27695 whole entry, looked up): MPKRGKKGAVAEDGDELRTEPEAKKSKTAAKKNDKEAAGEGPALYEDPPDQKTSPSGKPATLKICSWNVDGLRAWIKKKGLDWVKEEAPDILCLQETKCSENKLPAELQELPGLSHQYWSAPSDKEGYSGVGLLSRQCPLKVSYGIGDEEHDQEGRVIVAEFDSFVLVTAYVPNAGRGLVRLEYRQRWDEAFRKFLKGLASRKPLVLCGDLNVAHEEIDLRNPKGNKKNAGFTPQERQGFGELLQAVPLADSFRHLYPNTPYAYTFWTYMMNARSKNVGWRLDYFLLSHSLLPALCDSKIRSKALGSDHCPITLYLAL
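Enzyme (0.75 nM final) and test compound are incubated 15 min at room temperature before adding 50 nM quenched THF abasic-site duplex. Cleavage dequenches TAMRA, followed at 525/598 nm over three reads one minute apart.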
ERG Ets-DNA blk: blocks human ERG Ets domain binding to DNA | AID 624246 | P11308 | Potency, µM (highest dose often 76.9 µM), usual class: inhibitors | 370,000 compounds, 0.028% hits | fluorescence polarization, His-ERG Ets domain / labelled DNA; active = well fitted inhibition curve with a large enough effect in the polarisation, with a control signal flat; inconclusive = small, poorly fitted or top-dose-only effect, or effect the other way, or a change in a side signal; inactive = no such curve, though single readings can be large or run the other way; the % refers to the polarisation;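 note: polarization taken with two DNA probes labelled with fluorescein and Texas red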
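His-tagged ERG Ets domain (1 uM in the protein solution; 300mM KCl, 50mM Tris-HCl, 1mM EDTA, 1mM DTT, pH 7.5) received compound, then a probe mix of 5 nM fluorescein-DNA and 100nM Texas-615-DNA. Fluorescence polarization was read for both dyes.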
GCN5L2 inh: blocks human GCN5L2 histone acetyltransferase. Q92830. GCN5L2 HAT assay, ThioGlo1 CoA-SH fluorescence. Potency, µM (doses to about 58.9 µM), usual class: inhibitors. 390,000 compounds, 0.21% hits
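Free CoA generated was detected with ThioGlo1 (50uM) fluorescence at Ex340nm/Em540nm, read immediately and after 20 min at room temperature. Enzyme, 20 nM in HEPES pH 7.5 buffer, saw compounds 15 min before adding 75uM H3(1-25) peptide and 70uM acetyl-CoA.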
RECQ1 inh-1: inhibitors of human RECQ1 DNA helicase; Potency, µM (titrated, usually from 57.3 µM), most hits filed as inhibitors; RECQ1 DNA unwinding, red fluorescence kinetic read; P46063; 240,000 compounds, 0.54% hits; AID 2549; note: nearly all actives have a fitted effect of over 30% in size
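50 nM RECQ1T1 preincubated 15 min with compound in Tris pH 8.0 buffer with MgCl2, DTT, Tween-20 and 2.5 ug/ml poly(dI-dC); started with 200 nM TAMRA/BHQ-2 forked duplex and 2 mM ATP. Unwinding read as fluorescence (525/598 nm), two reads 2 h apart.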
WRN inhibitor: blocks human WRN helicase | WRN helicase unwinding, fluorescent forked duplex, kinetic | AID 651768 | 360,000 compounds, 0.46% hits | Potency, µM (doses to about 114 µM), hits mostly inhibitors; note: nearly all actives have a fitted effect of over 55% in size
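WRN at 20 nM final was preincubated with compound for 15 min at room temperature; reaction started with 100 nM forked duplex oligonucleotide carrying fluorophore and quencher plus 2 mM ATP (final). Unwinding followed kinetically by red fluorescence (ex 525/em 598 nm).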
BLM inh-1: inhibitors of human Bloom syndrome helicase BLM; 350,000 compounds, 0.2% hits; Potency, µM (highest dose often 56.1 µM), usual class: inhibitors; recombinant BLM DNA unwinding, fluorescence dequenching; note: nearly all actives have a fitted effect of over 35% in size
APE1 dye cs: displaces fluorescent dye from DNA, flagging APE1 artifacts; shares compounds with APE1 inh-1; DNA fluorescent dye displacement counterscreen, fluorescence; Potency, µM (doses to about 28.5 µM), most hits filed as inhibitors; 480 compounds, 7% hits;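 note: loss of thiazole orange fluorescence as the dye is displaced from duplex DNA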
EndoIV counter: Endo IV (E. coli) inhibition counter-screen. shares compounds with APE1 inh-1. E. coli Endo IV, fluorogenic AP-site DNA cleavage. Potency, µM (highest dose often 27.1 µM), actives largely listed as inhibitors. 560 compounds, 4% hits. AID 2565
APE1 inh-2: confirmation of inhibitors of human APE1 endonuclease; purified APE1, fluorogenic abasic-site DNA cleavage; shares compounds with APE1 inh-1; Potency, µM (doses to about 57.1 µM), hits mostly inhibitors; 750 compounds, 44% hits; note: nearly all actives have a fitted effect of over 30% in size
APE1 FP: APE1 (human) DNA binding inhibition, fluorescence polarization. shares compounds with APE1 inh-1. APE1 binding to TAMRA-labelled double-stranded DNA, fluorescence polarization displacement. Potency, µM (series often up to 28.5 µM), actives largely listed as inhibitors. 480 compounds, 7% hits
BLM inh-2: BLM (human) helicase inhibition, confirmation; AID 2585; 220 compounds, 40% hits; BLM DNA unwinding, fluorescence quenching, biochemical; Potency, µM, usual class: inhibitors; shares compounds with BLM inh-1;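 note: strand separation dequenches TAMRA so unwinding raises red fluorescence; series mostly up to about 69 µM; nearly all actives have a fitted effect of over 45% in size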
RECQ1 inh conf: confirmation of human RECQ1 helicase inhibitors; shares compounds with RECQ1 inh-1; RECQ1 helicase DNA unwinding, fluorescence; Potency, µM (doses to about 229 µM), hits mostly inhibitors; 610 compounds, 28% hits; note: nearly all actives have a fitted effect of over 45% in size
ADP FP counter: ADP displacement flagged in RECQ1 inhibitor counter-screen; shares compounds with RECQ1 inh-1; ADP fluorescence polarization displacement counterscreen; Potency, µM (doses to about 228 µM), hits mostly inhibitors; 530 compounds, 27% hits; note: nearly all actives have a fitted effect of over 45% in size
RECQ1 inh-2: blocks human RECQ1 DNA unwinding. shares compounds with RECQ1 inh-1. recombinant RECQ1 DNA unwinding, red fluorescence. 1,100 compounds, 15% hits. AID 504841. Potency, µM (titrated, usually from 119 µM), most hits filed as inhibitors; note: nearly all actives have a fitted effect of over 50% in size
Numbers stand for hits; ! = not confirmed by another sample. The list is not random: actives were taken first. Their share in the collection is about 0.88%. Unless noted, calls come from the whole dose curve; as a rule, active = well fitted curve in the direction sought with a large enough effect; inconclusive = small, poorly fitted or top-dose-only effect, or another doubt; inactive = no such curve, though single readings can be large; an effect the other way counts as inactive or inconclusive.

What do the screens show for `CC(C)(C)n1ncc2c(=O)n(Cc3ccc(Cl)cc3C(F)(F)F)cnc21`?
APE1 inh-1: inactive

Results for CCc1cccc(CC)c1NC(=O)Cc1csc(C)n1 ?
ERG Ets-DNA blk: inactive; GCN5L2 inh: inactive; BLM inh-1: inactive

What do the screens show for `CC(=O)Nc1sc2c(c1-c1nc3ccccc3s1)CCN(C(C)C)C2`?
APE1 inh-1: 13µM; ERG Ets-DNA blk: inconclusive; GCN5L2 inh: inactive; RECQ1 inh-1: inconclusive; WRN inhibitor: inactive; BLM inh-1: inactive; APE1 dye cs: inactive; EndoIV counter: 13µM; APE1 inh-2: 3.5µM; APE1 FP: 2.5µM; BLM inh-2: inactive; RECQ1 inh-2: 45µM

How did O=C1Nc2ccc(I)cc2/C1=C/c1cc(Br)c(O)c(Br)c1 do in these assays?
APE1 inh-1: inactive; GCN5L2 inh: 22µM; RECQ1 inh-1: 25µM!; BLM inh-1: inconclusive; BLM inh-2: 96µM

What do the screens show for `O=c1[nH][nH]c2c(N=Cc3ccccc3O)ccc(F)c12`?
APE1 inh-1: 8.9µM; ERG Ets-DNA blk: inconclusive; GCN5L2 inh: inconclusive; RECQ1 inh-1: inconclusive; WRN inhibitor: 14µM; BLM inh-1: 28µM; BLM inh-2: inconclusive

Results for S=C(Nc1cccc(Cl)c1)Nc1cccc2cnccc12 ?
APE1 inh-1: inactive; ERG Ets-DNA blk: inconclusive; GCN5L2 inh: inactive; RECQ1 inh-1: inactive; WRN inhibitor: inconclusive; BLM inh-1: 4µM; BLM inh-2: inconclusive

How did CCC(C)n1c(NC(=O)c2ccccc2)c(C#N)c2nc3ccccc3nc21 (centres undefined) do in these assays?
APE1 inh-1: inactive; ERG Ets-DNA blk: inactive; GCN5L2 inh: inactive; RECQ1 inh-1: inactive; WRN inhibitor: inactive; BLM inh-1: 10µM; BLM inh-2: inconclusive

Results for COc1ccccc1NC(=O)C1CCN(S(=O)(=O)c2ccc3c(c2)oc(=O)n3C)CC1 ?
ERG Ets-DNA blk: inactive; GCN5L2 inh: inactive; BLM inh-1: inactive

Results for Fc1cccc(NCCc2c[nH]c3ccccc23)n1 ?
APE1 inh-1: inactive; ERG Ets-DNA blk: inactive; GCN5L2 inh: inactive; WRN inhibitor: inactive; BLM inh-1: inactive

How did COc1ccc(S(=O)(=O)/N=C2/NC(=O)/C(=C/c3ccco3)S2)cc1 do in these assays?
APE1 inh-1: inconclusive; GCN5L2 inh: inactive; RECQ1 inh-1: inconclusive; WRN inhibitor: inconclusive; BLM inh-1: inactive; RECQ1 inh-2: inactive

Results for O=C(NCCc1c[nH]c2ccccc12)c1ccccc1O ?
APE1 inh-1: inactive; GCN5L2 inh: inactive; RECQ1 inh-1: inactive; BLM inh-1: inactive

What do the screens show for `O=C(Cn1c(=O)n(Cc2ccco2)c(=O)c2c3c(sc21)CCCCC3)Nc1ccccc1`?
APE1 inh-1: 11µM; ERG Ets-DNA blk: inactive; GCN5L2 inh: inactive; RECQ1 inh-1: 13µM; WRN inhibitor: inconclusive; BLM inh-1: 20µM; APE1 dye cs: inconclusive; EndoIV counter: inactive; APE1 inh-2: inconclusive; APE1 FP: inactive; BLM inh-2: inconclusive

Results for Cc1ccccc1N1CCN(S(=O)(=O)CC23CCC(CC2NC(=O)C(N)CCS(C)(=O)=O)C3(C)C)CC1 (centres undefined) ?
APE1 inh-1: inactive; GCN5L2 inh: inactive; RECQ1 inh-1: inactive; BLM inh-1: inactive

What do the screens show for `COC(=O)c1cc(=O)c(O)c2c(O)c(O)ccc2c1`?
APE1 inh-1: 1.3µM; GCN5L2 inh: inactive; RECQ1 inh-1: 8.9µM; BLM inh-1: inconclusive; EndoIV counter: inactive; APE1 inh-2: 7.1µM; BLM inh-2: inconclusive

Results for COc1ccc(OCCn2cc(/C=N/NC(=O)c3ccncc3)c3ccccc32)cc1 ?
APE1 inh-1: inactive; ERG Ets-DNA blk: inactive; GCN5L2 inh: inactive; RECQ1 inh-1: inactive; WRN inhibitor: inactive; BLM inh-1: inactive

Results for Cc1ccc(C)c(-n2c(SCC(=O)NC(C(=O)O)C(C)C)nnc2-c2cccc(Cl)c2)c1 (centres undefined) ?
APE1 inh-1: inactive; ERG Ets-DNA blk: inactive; GCN5L2 inh: inactive; RECQ1 inh-1: inactive; WRN inhibitor: inactive; BLM inh-1: inactive; RECQ1 inh conf: inactive; ADP FP counter: inactive

Results for Cc1nn2c(=O)cc(COC(=O)COc3ccccc3C)nc2s1 ?
ERG Ets-DNA blk: inactive; GCN5L2 inh: inactive; BLM inh-1: inactive
